Only some compounds are listed: those with a hit (about 5.4% of all), similar ones and a draw of the others.
Vaccinia Venus = inhibitors of vaccinia virus (Venus reporter); Potency, µM (highest dose often 36.5 µM), actives largely listed as inhibitors; AID 720580; Vaccinia virus Venus reporter expression, fluorescence; hit rate 0.46% among 330,000; calls by dose curve; tested in A549 cells; further: nearly all actives have a fitted effect of over 30% in size
Sm TGR inh = inhibitors of Schistosoma mansoni thioredoxin glutathione reductase. Q962Y6. purified TGR, DTNB reduction, TNB absorbance 405 nm. Potency, µM (highest dose often 114 µM), usual class: inhibitors. hit rate 3% among 360,000. AID 485364; active means well fitted inhibition curve with a large enough effect; inconclusive means small, poorly fitted or top-dose-only effect; inactive means no such curve, though single readings can be large or run the other way; further: nearly all actives have a fitted effect of over 60% in size
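TGR 20 nM + NADPH 100 uM (dispensed conc.), cpd preinc 15 min RT; start with NADPH (500 uM addition) then DTNB (15 mM addition). Kinetic TNB absorbance, 405 nm filter. Four-parameter Hill fit across titration.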
Marburg entry inh = inhibitors of Marburg virus binding or cell entry. Marburg virus pseudotyped entry inhibition, cell reporter. Potency, µM (series often up to 37.8 µM), most hits filed as inhibitors. hit rate 1.8% among 300,000. AID 540276; calls by dose curve; tested in HEK293 cells
LASV entry inh = inhibitors of Lassa virus binding or cell entry; hit rate 1.2% among 300,000; Lassa virus pseudotype entry inhibition, cell reporter; Potency, µM (series often up to 37.9 µM), usual class: inhibitors; calls by dose curve; tested in HEK293 cells; further: nearly all actives have a fitted effect of over 50% in size
Vaccinia mCherry = vaccinia inhibition (mCherry reporter); Vaccinia virus mCherry reporter infection, fluorescence; Potency, µM (titrated, usually from 36.5 µM), usual class: inhibitors; hit rate 0.63% among 310,000; AID 720579; calls by dose curve; tested in A549 cells; further: nearly all actives have a fitted effect of over 35% in size
FMDV inh = blocks foot and mouth disease virus; FMDV antiviral cell-based qHTS; Potency, µM (doses to about 57.9 µM), most hits filed as inhibitors; hit rate 1.2% among 410,000; AID 1159524; calls by dose curve; tested in HEK293T cells; further: read-out not given here; nearly all actives have a fitted effect of over 45% in size
Of the large screens only hits and unclear results are named; the others gave an inactive call.

CCC1CN(CCNC(=O)c2ccnc(Cl)c2)Cc2cc(OC)ccc2O1 (configuration not stated)	none (no result: Sm TGR inh, Marburg entry inh, LASV entry inh)
CCc1nnc(SCC(=O)Nc2ccc(OC)c(OC)c2)c2cc3occc3n12	LASV entry inh inconclusive, FMDV inh inconclusive (no result: Marburg entry inh)
O=C1/C(=C\c2ccccc2)C[C@@]2(O)[C@H]3Cc4ccc(O)c5c4[C@@]2(CCN3CC2CC2)[C@@H]1O5	FMDV inh 22.4µM (no result: Vaccinia Venus, Sm TGR inh, Marburg entry inh, LASV entry inh, Vaccinia mCherry)
Cc1ccc(N/N=C2/CCCNC2=O)cc1	Sm TGR inh 32µM (no result: Vaccinia mCherry)
CCOCCCNC(=O)C(c1ccccc1)N(Cc1cccs1)C(=O)c1ccccc1O (configuration not stated)	Marburg entry inh inconclusive, LASV entry inh inconclusive
CCCCCCC[N+](CC)(CC)CCCCc1ccc(Cl)cc1	FMDV inh 18µM (no result: Marburg entry inh, LASV entry inh)
CC(C)(C)c1cc(C(c2cccnc2)N2CCN(CCO)CC2)cc(C(C)(C)C)c1O (configuration not stated)	Sm TGR inh 0.447µM, Marburg entry inh inconclusive, LASV entry inh inconclusive (no result: FMDV inh)
O=C(Nc1ccc(N2CCOCC2)c(Cl)c1)c1cccnc1	Marburg entry inh inconclusive, LASV entry inh inconclusive (no result: Vaccinia mCherry)
O=C1NC(c2ccccc2)C(C(=O)c2cccs2)C(O)(C(F)(F)F)N1 (configuration not stated)	Sm TGR inh 32µM (no result: Vaccinia mCherry)
CN(C)c1ccc(C2Nc3ccccc3C(=O)N2CCCN2CCOCC2)cc1 (configuration not stated)	FMDV inh 2.8µM (no result: Vaccinia Venus, Marburg entry inh, LASV entry inh, Vaccinia mCherry)
Cc1cc(NS(=O)(=O)c2ccc(NC(=O)c3c(F)c(F)c(F)c(F)c3F)cc2)nc(C)n1	Vaccinia Venus inconclusive, Vaccinia mCherry 28µM
Cc1cc(C)c(S(=O)(=O)NCC(c2ccco2)S(=O)(=O)c2ccccc2)c(C)c1 (configuration not stated)	Sm TGR inh 17.8µM, LASV entry inh inconclusive (no result: Marburg entry inh)
COc1ccc(S(=O)(=O)Nc2cccc(-c3ccc(N4CCC(C)CC4)nn3)c2)cc1OC	FMDV inh inconclusive (no result: Marburg entry inh)
Cc1ccccc1S(=O)(=O)NC1OC(=O)C(Cl)=C1Cl (configuration not stated)	Sm TGR inh 3.2µM, Marburg entry inh inconclusive, FMDV inh inconclusive
O=C(Nc1cccc(S(=O)(=O)N2CCCCC2)c1)c1ccc([N+](=O)[O-])o1	Vaccinia Venus 10µM, Vaccinia mCherry 11.2µM (no result: Marburg entry inh, LASV entry inh)
O=C(CCCN1C(=O)/C(=C/c2ccco2)SC1=S)Nc1cccc(C(=O)O)c1	none
CC(=O)c1sc2nc(-c3ccco3)ccc2c1N	Sm TGR inh 0.891µM, Marburg entry inh inconclusive
CCN1C(=O)/C(=C/c2ccc(C)o2)N(C)C1=S	Sm TGR inh 28µM
N#Cc1nc(N2CCCCC2)nc(N(c2ccccc2)c2ccccc2)n1	none (no result: Sm TGR inh, Marburg entry inh, LASV entry inh, FMDV inh)
O=C(COC(=O)CCSc1ccccc1Cl)NCc1ccco1	Sm TGR inh 40µM
Oc1ccc2c3c1O[C@H]1c4oc5ccccc5c4C[C@@]4(O)C(C2)N(CC2CC2)CC[C@]314	none (no result: Sm TGR inh, Marburg entry inh, LASV entry inh)
Cc1cc(NC(=O)Nc2nc3c(s2)CCCCCC3)ccc1Br	none (no result: Marburg entry inh)
CC(=O)OCc1cnc(C)c2oc(=O)c(C(=O)Nc3cc(F)ccc3C)cc12	none
COc1cc(OC)c(NC2=CC(=O)C(=O)c3ccccc32)cc1Cl	Vaccinia Venus 3.16µM, Sm TGR inh inconclusive, Vaccinia mCherry 0.891µM, FMDV inh inconclusive (no result: Marburg entry inh, LASV entry inh)
O=C(c1ccccc1)c1ccccc1N/C=C/c1nnnn1-c1ccccc1	Marburg entry inh inconclusive, LASV entry inh 13µM
Cc1ccccc1Nc1sc(C(=O)c2ccc(F)cc2)c(N)c1C(=O)NCCc1ccccc1	Vaccinia Venus inconclusive, Vaccinia mCherry inconclusive (no result: Marburg entry inh)
CCOc1cc(S(=O)(=O)N(Cc2ccccc2)Cc2ccccc2)c(OCC)cc1-n1cnnn1	Marburg entry inh 21µM
COc1ccc(-c2nn(-c3cccc(F)c3)c3c2cnc2cc(OC)c(OC)cc23)cc1	none (no result: Marburg entry inh)
COc1ccccc1C(=O)N1CCOc2ccc(CN3CCN(Cc4ccccn4)CC3)cc2C1	none (no result: Sm TGR inh, Marburg entry inh, LASV entry inh)
